Assay outcomes as filed in PubChem BioAssay.
Sm TGR block – blocks Schistosoma mansoni thioredoxin glutathione reductase; purified TGR, DTNB reduction, TNB absorbance 405 nm; Potency, µM (doses to about 114 µM), for the others: at the top dose activity change, negative = inhibition, hits mostly inhibitors; actives 3% (n = 360,000); AID 485364; further: on the % scale 0 is the no-effect control and ±100 the full control effect; nearly all actives have a fitted effect of over 60% in size
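TGR 20 nM + NADPH 100 uM (dispensed conc.), cpd preinc 15 min RT; start with NADPH (500 uM addition) then DTNB (15 mM addition). Kinetic TNB absorbance, 405 nm filter. Four-parameter Hill fit across titration.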
NS1 inh – blocks influenza NS1 protein function; Potency, µM (doses to about 46.1 µM), for inactives: at the top dose activity, positive = more growth; actives 0.4% (n = 270,000); calls by dose curve; further: actives are rising curves; nearly all actives have a fitted effect of over 50% in size
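In this qHTS, NS1 from influenza A is expressed in budding yeast, where it slows growth. Cells are switched from glucose to 2% galactose medium (pH 6.0, -URA), treated with compound, and growth recovery is read at OD600.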
Tb PYK inh – T. brucei pyruvate kinase inhibition; AID 624173; TbPYK enzyme, Kinase-Glo Plus ATP luminescence, 45 min; Potency, µM (top dose mostly 76.8 µM), for inactives: at the top dose activity, negative = inhibition, usual class: inhibitors; actives 0.12% (n = 410,000); further: on the % scale 0 is the no-effect control and ±100 the full control effect; nearly all actives have a fitted effect of over 50% in size
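Luminescent Kinase-Glo Plus end-point after 45 min room-temperature reaction of T. brucei pyruvate kinase started with 130 uM ADP (final). Buffer TEA 50 mM pH 7.2 with KCl, MgCl2, BSA, Tween-20; titration-based qHTS with fitted concentration-effect curves.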
RE007 growth inh – less growth of the S. pombe RE007 Vpr strain; AID 651644; S. pombe RE007 Vpr strain, BacTiter-Glo ATP luminescence, 24 h; actives 0.21% (n = 360,000); Potency, µM (top dose mostly 92.2 µM), for the others: at the top dose activity change, negative = less growth, usual class: inhibitors; active means well fitted falling curve with a large enough effect; inconclusive means small, poorly fitted or top-dose-only effect; inactive means no such curve, though single readings can be large or run the other way; further: on the % scale 0 is the no-effect control and ±100 the full control effect; nearly all actives have a fitted effect of over 50% in size
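Fission yeast RE007 carrying one integrated HIV-1 vpr copy, seeded at OD 0.01 in PMG+AL medium with 23 nL pinned compound. Grown 24 h at 30 degrees; viability read by BacTiter-Glo luminescence after 5 min.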
SARS PLP yeast – blocks SARS-CoV papain-like protease in a yeast assay | S. cerevisiae expressing SARS-CoV PLpro, growth rescue | Potency, µM (series often up to 32.9 µM), for inactives: at the highest dose activity, positive = growth rescue, usual class: activators | actives 0.19% (n = 330,000) | AID 485353; calls by dose curve; further: 0% is about no effect; nearly all actives have a fitted effect of over 55% in size
LmPK inhibitor – inhibitors of Leishmania mexicana pyruvate kinase | Potency, µM (top dose mostly 57.5 µM), without a hit: at the highest dose activity change, negative = inhibition, hits mostly inhibitors | Q27686 | purified LmPK, Kinase-Glo ATP luminescence, 1 h | actives 0.37% (n = 290,000); further: on the % scale 0 is the no-effect control and ±100 the full control effect
Target sequence (Q27686 whole entry, looked up): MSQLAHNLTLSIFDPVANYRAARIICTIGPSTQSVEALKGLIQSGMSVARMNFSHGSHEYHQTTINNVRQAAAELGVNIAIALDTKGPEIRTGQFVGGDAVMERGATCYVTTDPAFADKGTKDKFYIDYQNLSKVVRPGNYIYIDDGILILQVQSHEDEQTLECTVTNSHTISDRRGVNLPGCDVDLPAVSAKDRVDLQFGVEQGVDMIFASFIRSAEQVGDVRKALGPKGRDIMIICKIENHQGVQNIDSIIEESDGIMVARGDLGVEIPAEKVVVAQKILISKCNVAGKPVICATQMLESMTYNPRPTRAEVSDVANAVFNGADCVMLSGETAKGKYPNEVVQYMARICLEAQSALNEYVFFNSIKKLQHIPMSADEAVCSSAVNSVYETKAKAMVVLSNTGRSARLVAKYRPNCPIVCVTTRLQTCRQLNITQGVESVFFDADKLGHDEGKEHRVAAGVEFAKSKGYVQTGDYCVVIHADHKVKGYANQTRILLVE
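Screened at intermediate enzyme activity to detect both inhibitors and activators: LmPK at 0.1 nM, with a 0.5 nM enzyme column as activation reference. PEP 0.5 mM, ADP 0.1 mM; ATP detected by luminescence after 1 h.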
* marks the source's active call; other numbers are inactive results; ? = inconclusive; · = no result given; [ ] = remark or other dose. Rows were chosen to be rich in hits. Some 3.3% of all compounds tested hit in one or more screens of this group. Unless noted, the call rests on the fitted dose curve; in most records, active means well fitted curve in the direction sought with a large enough effect; inconclusive means small, poorly fitted or top-dose-only effect, or another doubt; inactive means no such curve, though single readings can be large; an effect the other way counts as inactive or inconclusive. Potency means the concentration at half of the fitted maximal effect.

SMILES	Sm TGR block	NS1 inh	Tb PYK inh	RE007 growth inh	SARS PLP yeast	LmPK inhibitor
Cc1c(CCC(=O)NCc2ccc(F)cc2)c(=O)oc2cc(O)ccc12	4.0%	·	2.9%	·	·	·
Cc1ccc2nc3c(nc2c1C)C(O)=C3O	7.94µM*	2.6%	8.8%	3.7%	0.3%	7.7%
COc1ccc(-c2nc(CSc3nncn4c3cc3sccc34)c(C)o2)cc1OC	-0.3%	·	2.6%	·	·	·
N/C(=N/OC(=O)c1ccccc1Cl)c1nonc1N	12.5%	·	?	28.2µM*	-0.5%	0.6%[11.5 µM]
Cc1cc(-c2n[nH]c(=S)n2/N=C/c2sccc2C)n[nH]1	-15.6%	5.1%	7.08µM*	2.1%	?	-13.9%
CN(C)CN1CSC(=S)N(CN(C)C)C1	·	-14.9%	·	·	·	·
Cc1ccc(S(=O)(=O)CCC(=O)c2cccc([N+](=O)[O-])c2)cc1	?	-139.5%	?	5.62µM*	-24.3%	2.3%
COc1cccc(CN2CCN(C3CCN(c4ccccc4F)CC3)CC2CCO)c1 (configuration not stated)	22.4µM*	1.4%	-6.8%	-18.3%	1.2%	7.4%
O=C1C=C(c2ccccc2)C(=O)N1Nc1ccccc1	14.1µM*	-225.7%	?	?	-35.0%	-0.3%
CCOC(=O)CSc1c(-c2ccccc2)c2cc(Cl)ccc2[nH]c1=O	-0.7%	-15.8%	-17.5%	5.7%	0.4%	0.5%
O=C(C1=C(O)C(=O)N(Cc2ccco2)C1c1cccc(O)c1)c1ccco1 (configuration not stated)	?	-2.7%	0.0%	-8.2%	-1.2%	3.0%
O=c1c2ccccc2cnn1Cc1n[nH]c(=S)n1-c1ccc(F)c(Cl)c1	-1.6%	·	?	-7.6%	-0.8%	2.0%
CC(=O)Nc1ccc(/C(C)=N/Nc2nc(N3CCOCC3)nc(N3CCOCC3)n2)cc1	3.5%	·	-6.2%	3.6%	0.6%	-8.5%[11.5 µM]
COc1ccc(CCNC(=O)c2csc3c2CCCCC3)c(OC)c1	0.6%	·	-6.2%	·	·	·
C#CCOCCOCCOCCNc1nc(N2CCN(C(=O)[C@H](CCC(=O)O)n3cc(C(N)CO)nn3)CC2)nc(N2CCN(C(=O)[C@H](CCC(=O)O)n3cc(C(N)[C@H](C)CC)nn3)CC2)n1 (some centres not stated)	28.2µM*	2.3%	-8.2%	11.0%	0.3%	2.3%
Cc1cccc(/C(N)=N/OC(=O)c2ccc3c(c2)OCO3)c1	3.0%	-18.0%	?	35.5µM*	-114.9%	4.47µM*
CC(=O)CC1OC(=O)C(Br)=C1NCc1ccccc1 (configuration not stated)	3.55µM*	-1.3%	-24.0%	?	-10.3%	1.6%
CNC(=O)/C(C#N)=c1\s/c(=C/C(=O)OC)c(=O)n1-c1ccccc1	1.5%	7.1%	0.7%	14.6%	-1.4%	4.5%
CCc1ccccc1OCCSc1nnc(-c2cc(OC)c(OC)c(OC)c2)o1	-12.8%	·	-8.2%	·	·	·
O=C(c1csnn1)N1CCC2(CC1)CCN(C(c1ccccc1)c1ccccc1)CC2	·	·	5.0%	·	·	·
COc1ccc(C)cc1NC(=O)CSc1nnc(-c2ccccn2)n1Cc1ccco1	10.3%	-12.1%	-0.9%	3.1%	-0.7%	-5.5%
CCCNS(=O)(=O)c1ccc(OCC(=O)NCc2ccco2)cc1	-30.6%	-30.4%	0.1%	4.7%	1.8%	-1.3%
Cc1cccc(CSc2ncc(Cl)c(C(=O)Nc3sc4c(c3C#N)CCCC4)n2)c1	3.6%	·	-4.0%	·	·	·
Cc1cc(C)c2c(CCl)cc(=O)oc2c1	10µM*	-30.4%	-1.0%	11.7%	-3.0%	-3.4%
O=C(NCC1OCCc2ccccc21)c1ccco1 (configuration not stated)	31.6µM*	-19.5%	-9.0%	-1.2%	-1.5%	5.3%
SMILES	Sm TGR block	NS1 inh	Tb PYK inh	RE007 growth inh	SARS PLP yeast	LmPK inhibitor
COc1ccc(C(=O)OCC(=O)c2ccc3c(c2)NC(=O)CO3)cc1OC	·	·	0.0%	-1.3%	0.1%	·
C=C(C)c1cccc(C(C)(C)NC(=O)N2CCN(CC(N)=O)CC2)c1	44.7µM*	-16.2%	-6.9%	18.0%	5.3%	-11.7%
COc1ccccc1C(CCN(Cc1cccs1)C(C)=O)c1ccco1 (configuration not stated)	12.6µM*	-66.5%	0.3%	-0.6%	-6.4%	0.7%
COc1ccc(CCNCc2cc(OC)cc(OC)c2)cc1	·	·	-9.5%	-13.2%	·	·
C#CCNC(=O)C1=C[C@H](c2ccc(C(F)(F)F)cc2)C[C@H](OCCCCO)O1	12.6µM*	-1.2%	6.3%	5.8%	-2.9%	4.2%
Cc1c(NC(=O)CN2C(=O)NC(CCc3ccccc3)C2=O)c(=O)n(-c2ccccc2)n1C (configuration not stated)	22.4µM*	·	-4.5%	1.6%	0.3%	-0.8%
Cc1ccc2oc3c(c(=O)c2c1)C(c1cccc(O)c1)N(Cc1ccccc1Cl)C3=O (configuration not stated)	-4.9%	·	1.1%	·	·	·
COc1ccc(Cn2c(N)c(C(=O)NCc3ccco3)c3nc4ccccc4nc32)cc1OC	35.5µM*	?	-12.3%	-12.2%	-4.7%	4.7%
COc1cc(-c2n[nH]c(=S)n2/N=C/c2cccn2C)cc(OC)c1OC	-3.4%	4.5%	?	9.0%	1.3%	7.94µM*
COc1ccc(C(Nc2ccccn2)c2ccc3ccc(C)nc3c2O)cc1C (configuration not stated)	0.708µM*	·	0.3%	·	·	·
CSc1ccc(CNC(=O)CN2C(=O)C3CCCCN3c3ccc(C(=O)N4CCCC4)cc32)cc1 (configuration not stated)	1.7%	·	12.2%	·	·	·
CN(C)CCCN(C(=O)CCS(=O)(=O)c1ccccc1)c1nc2cc3c(cc2s1)OCO3	3.98µM*	-3.5%	3.2%	5.4%	0.6%	-0.1%
O=C(Nc1ccc(NC(=O)C2CC2)nc1)c1ccccn1	1.0%	-23.8%	-26.9%	-14.3%	3.4%	14.1µM*
CC(c1ccc(F)cc1)n1c(-c2cccs2)n[nH]c1=S (configuration not stated)	·	9.6%	7.08µM*	-2.6%	0.0%	?
COc1ccc(-n2c(SCC(=O)Nc3cccc(C)c3C)nc3c([nH]c4ccccc43)c2=O)cc1	2.8%	·	1.4%	·	·	·
O=C1c2ccc([N+](=O)[O-])cc2NC(c2ccco2)N1/N=C/c1ccco1 (configuration not stated)	39.8µM*	1.8%	-3.7%	-27.5%	-6.1%	2.6%
O=Cc1ccc(-c2cccs2)s1	·	·	-4.0%	11.4%	·	·
O=S(=O)(c1ccc(F)cc1)N1CN(Cc2ccco2)c2nc3ccccc3nc21	?	-31.7%	3.5%	5.5%	-12.1%	-0.5%
O=C(c1nnsc1S(=O)(=O)c1ccc(Cl)cc1)N1CCOCC1	11.2µM*	·	2.5%	-11.5%	-11.1%	11.1%
Cc1ccc(N=Cc2cccc(O)c2O)c(C)c1	-0.8%	-56.7%	·	·	-15.2%	-25.5%
